Most compounds without a hit are left out; they make up all but 9.9% or so of the library.
IL-1B inflam inh: qHTS for Inhibitors of Inflammasome Signaling: IL-1-beta AlphaLISA Primary Screen; THP-1 LPS/ATP IL-1B secretion, AlphaLISA, 16 h; active compounds read low; AID 743279, 2014; activity change, % at 57.5 µM; actives 4.7% (n = 360,000); in the data active means activity change below about -50%; inconclusive means mostly about -30% to -49%; further: on the % scale 0 is the no-effect control and ±100 the full control effect
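THP-1 cells pretreated 1 hr with compounds (up to 57.5 uM final), then stimulated with LPS (250 ng/mL final) plus ATP (1.25 mM final); secreted IL-1B measured by AlphaLISA after 16 hr, decreased signal indicating inhibition.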
KB-V1 cytotox: qHTS assay for MDR1-selective chemotherapeutics: Primary screen using the drug-selected MDR subline cells KB-V1 | KB-V1 MDR cells viability, CellTiter-Glo, 72 h | Potency, µM (top dose mostly 46.1 µM), usual class: cytotoxic | actives 3.4% (n = 400,000) | AID 1347076, 2019; further: potency means the concentration at half of the fitted maximal effect; on the % scale 0 is the no-effect control and ±100 the full control effect; nearly all actives have a fitted effect of over 60% in size
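Cytotoxicity toward P-gp-expressing KB-V1 cells was determined as loss of CellTiter-Glo luminescence after 72 h at 37 degrees C. Compounds were tested in quantitative HTS format across a concentration range, with curves fitted to normalized data.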
SW480 rerep: A quantitative high throughput screen for small molecules that induce DNA re-replication in SW480 colon adenocarcinoma cells; actives 1.8% (n = 340,000); Potency, µM (doses to about 46.1 µM), inactives show at the top dose re-replication activation, actives largely listed as activators; SW480 DNA re-replication, Hoechst DNA content imaging, 48 h; AID 624297, 2012; further: potency means the concentration at half of the fitted maximal effect; % of control where 0% means no effect; nearly all actives have a fitted effect of over 55% in size
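Quantitative HTS format with DMSO vehicle controls; 48 hr drug incubation at 37 C, then 40 min Hoechst staining and scanning imager measurement at 405 nm excitation.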
MCF10A rerep: A quantitative high throughput screen for small molecules that induce DNA re-replication in MCF 10a normal breast cells. MCF 10A DNA re-replication, Hoechst nuclear intensity, 48 h. Potency, µM (highest dose often 46.1 µM), without a hit: top-dose activity, positive = re-replication, most hits filed as activators. actives 2.9% (n = 350,000); further: potency means the concentration at half of the fitted maximal effect; % of control where 0% means no effect; nearly all actives have a fitted effect of over 50% in size
KB-3-1 tox: qHTS assay for MDR1-selective chemotherapeutics: Primary screen using the parental adenocarcinoma cell KB-3-1; KB-3-1 viability, CellTiter-Glo ATP luminescence, 72 h; Potency, µM (highest dose often 46.1 µM), usual class: cytotoxic; actives 1.4% (n = 400,000); AID 1347075, 2019; further: potency means the concentration at half of the fitted maximal effect; on the % scale 0 is the no-effect control and ±100 the full control effect; nearly all actives have a fitted effect of over 60% in size
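Cytotoxicity in the drug-sensitive parental line KB-3-1 was scored as loss of CellTiter-Glo luminescence following 72 h incubation with compound. Values come from curve fitting of normalized concentration-response data.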
Numbers without * were called inactive; i = inactive; ? = inconclusive; . = not tested or not shown; ! = not confirmed by another sample; [ ] = dose if it differs, or a comment. Unless noted, the call rests on the fitted dose curve; in most records, active means well fitted curve in the direction sought with a large enough effect; inconclusive means small, poorly fitted or top-dose-only effect, or another doubt; inactive means no such curve, though single readings can be large; an effect the other way counts as inactive or inconclusive.

SMILES	IL-1B inflam inh	KB-V1 cytotox	SW480 rerep	MCF10A rerep	KB-3-1 tox
O=C1[C@H](Cc2ccccc2)NCCCC[C@@H](c2ccc(Cl)cc2)N1Cc1ccc(Cl)cc1	-50*	?	?	?	12µM*!
CCN/N=C(\Cc1nc2ccccc2[nH]1)c1ccccc1	3	i	16%	21µM*	i
COc1ccc(CCNC(=O)c2cn(C)c3ccc(S(=O)(=O)N(C)C)cc3c2=O)cc1OC	.	?	.	.	i
COc1cc(/C=N/Nc2nc3c(c(=O)n(C)c(=O)n3C)n2Cc2ccccc2)ccc1OC(=O)c1ccco1	?	9.2µM*	?	?	?
Cc1nnc(NC(=O)CSc2nnc3scc(-c4ccc(C)c(C)c4)n23)s1	0	21µM*	1%	3%	i
CCOC(=O)C1=C(C)N=C2SCCC(=O)N2C1c1ccc(C(=O)OC)cc1 (centres undefined)	-8	i	0%	-12%	i
O=C(c1noc2c1CCCC2)N1CCC(CO)(Cc2ccccc2Cl)CC1	-81*	i	1%	?	i
CCCOC(=O)CSc1nnc(-c2ccccc2)o1	.	i	.	.	i
CCCCOc1ccc(S(=O)(=O)Nc2ccc(NC(C)=O)cc2)cc1	15	21µM*	-3%	19%	?
Cc1cc(C)cc(OCC(=O)Nc2cccc(-c3nc4ccccc4[nH]3)c2)c1	.	i	.	.	i
COCc1nnc(NC(=O)C2CC(=O)N(c3ccc(C)c(Cl)c3)C2)s1 (centres undefined)	14	i	?	3%	i
Cc1cccc2cc(/C=N/Nc3ccc(C(=O)O)cc3)c(Cl)nc12	19	i	17%	3.7µM*	i
O=C(Nc1ccc(N2CCN(C(=O)c3ccccc3)CC2)cc1)c1ccc2c(c1)OCCO2	-94*	.	4%	?	.
CCCCCCCCN1C(=O)[C@H](CC(=O)NCc2ccc(C)o2)C[C@@]2(C(=O)OC)CC(C)(C)CC=C12	-71*	?	.	.	?
Cc1cc(C)cc(N(CCC(=O)Nc2nnc(C)s2)S(=O)(=O)c2ccc(Cl)cc2)c1	30	23µM*	17%	?	?
Cc1ccc(/C=C/C(=O)NC2CCCCCCC2)o1	-104*	i	23µM*	?	i
CC(=O)O[C@H]1[C@H](C)OC=C[C@@H]1OC(C)=O	1	i	-5%	5%	i
CC(C)(C)OC(=O)COc1ccc(/C=N/NC(=O)CN2CCCCC2)cc1	-3	i	0%	-8%	i
COc1cccc(N2CCN(C(=O)c3ccc(OC)c(S(=O)(=O)NC4CC4)c3)CC2)c1	15	i	.	.	i
CCc1ccc(Nc2nnc(SCC(=O)NC(=O)c3cccn3C)s2)cc1	38	?	?	18µM*	?
COc1ccc(CNC2CCCc3ccccc32)c(OC)c1 (centres undefined)	-50*	i	-3%	-4%	i
COc1cccc(NC(=O)C(=O)N/N=C/c2cc(C)n(-c3ccc(Cl)c(Cl)c3)c2C)c1	-3	i	-2%	3%	i
COc1ccccc1Nc1nc(-c2sc(NC(=O)C(C)(C)C)nc2C)cs1	-25	i	17%[9.22 µM]	5%	8.2µM*
CS(=O)(=O)c1nc(S(=O)(=O)c2ccc(Cl)cc2)c(NCCCN2CCOCC2)s1	0	?	-29%	8%	i
NC1=NCC2c3ccccc3Cc3ccccc3N12 (centres undefined)	.	.	2%	-4%	.
SMILES	IL-1B inflam inh	KB-V1 cytotox	SW480 rerep	MCF10A rerep	KB-3-1 tox
COCCN(Cc1nnc(-c2cccs2)o1)C(=O)CN1C(=O)NC2(CCCCC2)C1=O	10	i	2%	7%	i
O=C(/C=C/c1ccc2ccccc2n1)N1CCN(S(=O)(=O)c2ccc(F)cc2)CC1	-89*	?	?	?	?
N/N=C(/Cc1nc2ccccc2[nH]1)c1ccc([N+](=O)[O-])cc1	-6	?	-3%	-2%	i
CCOC(=O)Nc1ccc2c(c1)N(C(=O)CCN1CCOCC1)c1ccccc1S2	-28	i	-6%	?	i
COc1ccccc1CN(C)CC(=O)Nc1ccc(Cl)cc1C(F)(F)F	-7	i	9%	?	i
CN1CCN(S(=O)(=O)c2cccc(C(=O)N(Cc3nnc(-c4ccc(Cl)cc4)o3)C3CC3)c2)CC1	?	i	6.5µM*	4%	i
Cc1nc2cc(-c3ccc(Cl)cc3)nn2c(NCCN(C)C)c1C	-75*	i	?	?	i
CCOc1cc2[nH]c(=S)n(Cc3ccc(C(=O)NCC(OC)OC)cc3)c(=O)c2cc1OCC	15	i	-21%	1%	i
C=CCOc1ccc(C=CC(=O)c2c(O)c(OC)c(OC)c(OC)c2OC)cc1	-102*	5.8µM*	18%	?	?
F[B-](F)(F)c1cc2ccccc2s1	-70*	i	3%[9.22 µM]	4%	?
O=c1[nH]nc(Cc2ccc(-c3ccc(Cl)cc3)o2)c2ccccc12	33	i	?	8.2µM*	i
Cc1ccc(NC(=O)CSc2nnc(-c3ccoc3C)n2CCCN(C)C)cc1Cl	-61*	i	-6%	11%	i
CCOCCc1nn2c(=O)cc(COC(=O)c3ccc4c(c3)OCO4)nc2s1	.	i	.	.	i
CCCc1ccc(S(=O)(=O)N2CCN(C(C)C(=O)NCc3ccc(OC)cc3)CC2)cc1 (centres undefined)	0	?	-12%	4%	i
O=C(NCCCN1CCOCC1)c1[nH]c(C(F)(F)F)nc1-c1ccccc1	31	i	.	.	i
CC(/C=C1\SC(=S)N(NC(=O)c2ccc(C)cc2)C1=O)=C\c1ccccc1	-13	i	12%	14%	i

Screening data (PubChem BioAssay)
